Data: PubChem BioAssay (NCATS)
Results filed as inconclusive are left out. The source made the active and inactive calls. Calls follow the shape of the dose curve; as a rule, active = well fitted curve in the direction sought with a large enough effect; inconclusive = small, poorly fitted or top-dose-only effect, or another doubt; inactive = no such curve, though single readings can be large; an effect the other way counts as inactive or inconclusive.

Legend:
[1] = target: Aldehyde dehydrogenase, mitochondrial (Homo sapiens) (UniProt P05091); assay: qHTS for Inhibitors of the Aldehyde Dehydrogenase Family (ALDH2) Primary screen (AID 2061308);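 also: plate controls were vehicle for no effect and reference inhibitor for full effect; nearly all actives have a fitted effect of over 55% in size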
[2] = target: Retinaldehyde dehydrogenase 3 (Homo sapiens) (UniProt P47895); assay: qHTS for Inhibitors of the Aldehyde Dehydrogenase Family (ALDH1A3) Primary screen (AID 2061315);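 also: plate controls were DMSO vehicle for no effect and reference inhibitor for full effect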
[3] = BET inhibitor-based combinations targeting novel dependencies in MECOM-rearranged (r) AML: SET-2 cell line (AID 2202231); conditions: SET-2 AML cells viability, CellTiter-Glo luminescence, 48 h; viability: hits give low values, concentration not given here; also: nearly all actives have a fitted effect of over 35% in size; also: potency is read from the fitted curve at half-maximal effect;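 as to viability: plate controls were DMSO treated cells for no effect and wells without cells for full effect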
Outline: (§1)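 Each compound was tested at eleven concentrations on cells seeded at 500/well. After two days' incubation, ATP-based luminescence reported viability; responses relative to DMSO and blank wells yielded AUC and cell-line-centred Z-AUC.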

[4] = BET inhibitor-based combinations targeting novel dependencies in MECOM-rearranged (r) AML: OCI-AML3 cell line (AID 2202232); conditions: Potency: OCI-AML3 viability; also: nearly all actives have a fitted effect of over 35% in size; also: potency is read from the fitted curve at half-maximal effect
Outline: as §1

[5] = BET inhibitor-based combinations targeting novel dependencies in MECOM-rearranged (r) AML: MV-4-11 cell line (AID 2202233); also: nearly all actives have a fitted effect of over 45% in size; also: potency is read from the fitted curve at half-maximal effect
Outline: (§2)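 First, 500 cells per well were seeded; next, drugs were pinned as 11-point doses; then plates sat 48 hr in the incubator; finally CellTiter-Glo was added and luminescence read, with AUC and Z-AUC computed.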

[6] = BET inhibitor-based combinations targeting novel dependencies in MECOM-rearranged (r) AML: HNT-34 cell line (AID 2202234); also: nearly all actives have a fitted effect of over 35% in size; also: potency is read from the fitted curve at half-maximal effect
Outline: as §2

[7] = BET inhibitor-based combinations targeting novel dependencies in MECOM-rearranged (r) AML: AML-191 cell line (AID 2202236; also: nearly all actives have a fitted effect of over 35% in size; also: potency is read from the fitted curve at half-maximal effect)
Outline: as §1

[8] = BET inhibitor-based combinations targeting novel dependencies in MECOM-rearranged (r) AML: UCSD-AML1 cell line (AID 2202235);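 also: series mostly up to about 46 µM; plate controls were DMSO vehicle wells for no effect and blank wells for full effect; nearly all actives have a fitted effect of over 40% in size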
Outline: as §2

[9] = BET inhibitor-based combinations targeting novel dependencies in MECOM-rearranged (r) AML: AML-194 cell line (AID 2202237; also: nearly all actives have a fitted effect of over 40% in size; also: potency is read from the fitted curve at half-maximal effect)
Outline: as §1

[10] = target: Retinaldehyde dehydrogenase 3 (Homo sapiens) (UniProt P47895); assay: qHTS for Inhibitors of the Aldehyde Dehydrogenase Family (ALDH1A3) Confirmatory screens (AID 2061311); also: potency is read from the fitted curve at half-maximal effect; nearly all actives have a fitted effect of over 60% in size
[11] = target: Aldehyde dehydrogenase 1A1 (Homo sapiens) (UniProt P00352); assay: qHTS for Inhibitors of the Aldehyde Dehydrogenase Family (ALDH1A1) Confirmatory screens (AID 2061316); also: potency is read from the fitted curve at half-maximal effect; nearly all actives have a fitted effect of over 65% in size
[12] = target: Retinal dehydrogenase 2 (Homo sapiens) (UniProt O94788); assay: qHTS for Inhibitors of the Aldehyde Dehydrogenase Family (ALDH1A2) Confirmation screens (AID 2061314); also: potency is read from the fitted curve at half-maximal effect; nearly all actives have a fitted effect of over 65% in size

CCc1nn2c(=O)c(F)c(N3CCNCC3)nc2s1
inactive: Potency [1] | Potency [2]

Cc1nc2ccccn2c1P(=S)(c1ccccc1)c1ccccc1
inactive: Potency [2]

Cc1ccccc1[C@@H](C(=O)NC1CCCCC1)N(C(=O)Cn1ccnc1C)c1cccc(F)c1
inactive: Potency [1] | Potency [2]

Cn1cc(Br)c(C2N=C(Nc3nc4ccccc4o3)NC3=C2C(=O)CCC3)n1 (configuration not stated)
inactive: Potency [1] | Potency [2]

CO[C@H]1[C@@H](O)[C@@H](C)O[C@@H](O[C@@H]2C=C3C(OC(C)=O)CC4(O)C(CC[C@]5(C)[C@@H](C6=CC(=O)OC6)CC[C@]45O)[C@@]3(C)CC2)[C@@H]1O (some centres not stated)
inactive: Potency [1] | Potency [2]

CCC(C)/C=C(C)/C=C/C1=CC2=C(Cl)C(=O)C(C)(OC(C)=O)C(=O)C2=CO1 (configuration not stated)
inactive: Potency [2]

COC1C(O)C(OC2CCC3(C=O)C(CCC4C3CCC3(C)C(C5=CC(=O)OC5)CCC43O)C2)OC(C)C1OC1OC(CO)C(O)C(O)C1O (configuration not stated)
inactive: Potency [1] | Potency [2]

CC(=O)OCC1=C(C(=O)O)N2C(=O)[C@@H](N)[C@H]2SC1
inactive: Potency [2]

CCOP(=O)(OCC)C(C)NC(=O)N(CCCl)N=O (configuration not stated)
inactive: viability [3] 106% | Potency [4] | Potency [5] | Potency [6] | Potency [7]

C[C@@H](C1CC[C@@]2(O)C3=CC(=O)[C@@H]4C[C@@H](O)[C@@H](O)C[C@]4(C)[C@H]3CC[C@]12C)[C@H](O)CCC(C)(C)O (some centres not stated)
inactive: viability [3] 104% | Potency [4] | Potency [5] | Potency [8]

CC(C)(O)/C=C\C(=O)[C@](C)(O)[C@H]1[C@H](O)C[C@]2(C)[C@@H]3CC=C4[C@@H](C=C(O)C(=O)C4(C)C)[C@]3(C)C(=O)C[C@@]12C
active: Potency [3] 1660 nM | Potency [4] 417 nM | Potency [5] 148 nM | Potency [6] 105 nM | Potency [7] 93.4 nM | Potency [9] 417 nM

COc1cccc(CNc2ccc(S(=O)(=O)Nc3nc(C)c(C)s3)cc2)c1O
active: Potency [10] 12700 nM | Potency [11] 10100 nM

CO[C@H]1[C@H](O)[C@H](O[C@H]2CC[C@]3(C)C4CC[C@]5(C)[C@H](C6=CC(=O)OC6)CC[C@]5(O)C4CC[C@@H]3C2)O[C@@H](C)[C@@H]1O (some centres not stated)
inactive: Potency [1] | Potency [2]

Cn1c(CCCCCCC(=O)NO)nc2cc(N(CCCl)CCCl)ccc21
active: Potency [3] 2630 nM | Potency [4] 2350 nM | Potency [5] 1480 nM | Potency [6] 2950 nM | Potency [7] 2630 nM | Potency [9] 2950 nM

C[C@]12CC[C@H](O)CC1=CC[C@@H]1[C@@H]2CC[C@]2(C)C(=O)CC[C@@H]12
inactive: Potency [1] | Potency [2] | viability [3] 109% | Potency [4] | Potency [5] | Potency [8] | Potency [7] | Potency [9]

C#CCN(C)[C@H](C)Cc1ccccc1
inactive: viability [3] 96.9% | Potency [4] | Potency [5] | Potency [8] | Potency [7]

COc1ccc(-n2c(C)cc(-c3nnc4n3CCCCC4)c2C)cc1
active: Potency [10] 10100 nM | Potency [12] 12700 nM | Potency [11] 12700 nM
inactive: Potency [2]

O=C(O)CNC(=O)C1C(=O)N(C2CCCCC2)C(=O)N(C2CCCCC2)C1=O
inactive: viability [3] 114% | Potency [4] | Potency [5] | Potency [8] | Potency [7] | Potency [9]

CN1C(=O)[C@@H](NC(=O)[C@H](CCC(F)(F)F)[C@H](CCC(F)(F)F)C(N)=O)N=C(c2ccccc2)c2ccccc21
inactive: viability [3] 114% | Potency [4] | Potency [5] | Potency [6] | Potency [8] | Potency [7]

CN(C)[C@@H]1C(=O)C(C(N)=O)=C(O)[C@@]2(O)C(=O)C3=C(O)c4c(O)cccc4[C@@](C)(O)[C@H]3[C@H](O)[C@@H]12
inactive: viability [3] 103% | Potency [4] | Potency [5] | Potency [6] | Potency [8] | Potency [7] | Potency [9]

C[C@H]1CCC/C=C/C2C[C@H](O)C[C@H]2[C@H](O)/C=C/C(=O)O1 (some centres not stated)
active: Potency [3] 332 nM | Potency [5] 263 nM | Potency [6] 296 nM
inactive: Potency [1] | Potency [2]

C=C1[C@@H](C)[C@H]2[C@H](Cc3ccccc3)NC(=O)[C@]23OC(=O)/C=C/C(=O)CCC[C@@H](C)C/C=C/[C@H]3[C@@H]1O
inactive: Potency [2]

CO[C@H]1C[C@H](O[C@H]2CC[C@]3(C=O)[C@H]4CC[C@]5(C)[C@@H](C6=CC(=O)OC6)CC[C@]5(O)[C@@H]4CC[C@]3(O)C2)O[C@H](C)[C@H]1O
inactive: Potency [1] | Potency [2]
